Drawing on PubChem BioAssay AID504569 (NMMLSC, 2011), this text covers outcome for three molecules.

The structures appear in SMILES notation. Potency and affinity values are given separately. The source made the active and inactive calls.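 The calls were made as follows: active = activity score above a set limit, rewarding a half-maximal dose under 10 µM and fitted response height over 20%; inactive = the rest.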

The target in this assay is ATP-dependent translocase ABCB1 (Homo sapiens) (UniProt P08183). Nature of the assay: P-gp JC-1 efflux blockade concentration-response – Jurkat-DNR cells, flow cytometry, set 2, dose response (AID 504569). Particulars: series mostly up to 50 µM. A general note: In flow cytometry, cells or beads pass a laser one at a time.
Chain of ATP-dependent translocase ABCB1 (Homo sapiens) (P08183 whole entry, looked up): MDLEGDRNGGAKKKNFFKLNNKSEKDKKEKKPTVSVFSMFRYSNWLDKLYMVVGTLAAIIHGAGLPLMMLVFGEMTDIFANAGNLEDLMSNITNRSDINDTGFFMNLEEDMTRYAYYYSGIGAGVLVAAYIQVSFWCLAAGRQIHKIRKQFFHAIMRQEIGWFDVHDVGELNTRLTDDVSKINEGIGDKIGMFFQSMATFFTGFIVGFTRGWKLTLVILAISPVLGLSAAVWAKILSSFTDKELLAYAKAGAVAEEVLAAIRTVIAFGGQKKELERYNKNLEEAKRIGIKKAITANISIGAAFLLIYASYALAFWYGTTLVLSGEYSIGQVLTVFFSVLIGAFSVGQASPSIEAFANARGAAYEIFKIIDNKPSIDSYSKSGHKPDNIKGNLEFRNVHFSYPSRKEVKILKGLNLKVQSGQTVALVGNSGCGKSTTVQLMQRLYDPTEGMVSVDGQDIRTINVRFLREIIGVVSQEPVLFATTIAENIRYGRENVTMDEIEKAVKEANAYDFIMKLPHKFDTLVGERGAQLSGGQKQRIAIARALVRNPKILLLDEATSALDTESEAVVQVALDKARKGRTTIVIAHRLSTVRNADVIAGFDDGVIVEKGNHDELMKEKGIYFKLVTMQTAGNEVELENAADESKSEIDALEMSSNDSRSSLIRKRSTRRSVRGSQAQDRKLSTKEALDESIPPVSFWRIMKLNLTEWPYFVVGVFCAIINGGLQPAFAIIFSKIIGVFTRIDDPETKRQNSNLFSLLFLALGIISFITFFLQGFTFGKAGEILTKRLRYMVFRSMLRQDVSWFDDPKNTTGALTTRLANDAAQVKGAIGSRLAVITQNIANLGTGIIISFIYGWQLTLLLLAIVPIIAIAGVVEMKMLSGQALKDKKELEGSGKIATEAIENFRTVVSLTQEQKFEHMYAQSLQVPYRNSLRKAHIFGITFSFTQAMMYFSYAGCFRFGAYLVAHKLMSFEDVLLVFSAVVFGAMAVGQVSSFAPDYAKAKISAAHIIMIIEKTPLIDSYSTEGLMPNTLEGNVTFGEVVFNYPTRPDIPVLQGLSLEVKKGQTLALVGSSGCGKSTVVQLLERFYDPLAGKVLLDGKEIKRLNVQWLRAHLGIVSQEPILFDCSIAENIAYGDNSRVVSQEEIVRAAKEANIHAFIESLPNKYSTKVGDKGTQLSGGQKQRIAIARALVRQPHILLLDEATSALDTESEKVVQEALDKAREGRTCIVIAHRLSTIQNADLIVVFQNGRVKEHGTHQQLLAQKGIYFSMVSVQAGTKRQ
With `Cc1nc2cc(-c3cccs3)nn2c(N2CCN(C(=O)c3ccco3)CC2)c1C`, the molecule was classed as inactive.

For `O=S(=O)(c1ccccc1)N1CCN(c2cc(-c3ccccc3)nc3cc(-c4cccc(Cl)c4)nn23)CC1`, the molecule was classed as inactive.

Consider `CC(=O)N1CCN(c2c(C)c(C)nc3cc(-c4ccc(Cl)cc4)nn23)CC1`, for which the molecule was classed as inactive.
